The values below come from ChEMBL document CHEMBL4513135, “CO-ADD screening of IQOG CSIS (Spain) compounds”.

The Inhibition is the change of the read-out against control, counted positive when it falls.

Results with a measured potency or affinity are listed apart.

The test concerns Staphylococcus aureus. As to conditions: Concentration 32 ug.mL-1; ASSAY_TEST Inhibition of Bacterial Growth; detection method Absorption (OD600); MEDIA CAMHB; plate type 384well; NBS; CORNING #3640; time 18 hr.
Take `Cc1ccc2nc(Cl)c(/C=N/OCc3ccccc3)cc2c1`: the Inhibition is reported as 31.42%.
The value for `NNC(=O)Cc1c[nH]c2ccccc12` was 10.37%.
The value for `COc1cc(C2C(C#N)=C(N)Oc3c2ccc2ccccc32)ccc1O` (stereo not drawn) was 50.2%; that for `COc1ccccc1C1c2ccc3ccccc3c2OC(=NBr)C1(Br)C#N` (stereo not drawn) was 25.54%; that for `COc1cccc(C2C(C#N)=C(N)Oc3[nH]nc(C)c32)c1` (stereo not drawn) was 6.27%.
With `CC(=O)CC(=O)N1[C@@H]2C[C@H]3CCC2(CS1(=O)=O)C3(C)C` the figure was 27.16%.
Turning to `C/C(Cc1ccccc1)=N/NC(=O)c1c[nH]c2ccc(O)cc12`, the Inhibition came out at 7.12%.
For the molecule `Cc1cnc2ccc(Cl)cn12`, the Inhibition is on record as 9.7%.
For `Cl.Nc1c2c(nc3c1C(c1ccccc1)c1ccc4ccccc4c1O3)CCCC2` (stereo not drawn), the Inhibition amounted to 23.84%.
The value for `O=C(COc1ccc2ccccc2c1)N/N=C/c1c[nH]c2ccccc12` was 3.21%; that for `CC1Cc2c(Cl)nc3nc4c(c(N)c3c2NC1=O)CCCC4` (stereo not drawn) was 46.7%; that for `O=C(O)C(=Cc1ccccc1)NC(=O)c1ccccc1` was 14.72%.
The value for `CS(=O)(=O)O[C@H]1CC[C@H](OS(C)(=O)=O)CC1` was 29.12%; that for `Cn1c(C(=O)O)cc2cc(OCCCC3CCN(Cc4ccccc4)CC3)ccc21` was 27.49%; that for `CC(C)(C)OC(=O)Nc1ccc(Br)cn1` was 40.42%.
Consider `CCOC(=O)C1=C(C)Oc2nc3c(c(N)c2C1c1nccn1C)CCCCC3` (stereo not drawn), for which the Inhibition amounted to 10.64%.
The value for `CN1C/C(=C\Br)n2c1c(C#N)cc(C#N)c2=O` was 16.92%; that for `Cl.Cl.Cn1c(CNc2ccccc2)cc2cc(OCCCC3CCN(Cc4ccccc4)CC3)ccc21` was 21.22%.
The value for `C=CCNCc1cc2cc(OCCCC3CCN(Cc4ccccc4)CC3)ccc2[nH]1.O.O=C(O)C(=O)O.O=C(O)C(=O)O` was 13.83%.
With `C#CCNc1nc(OC)c(C#N)c(-c2ccccc2)c1C#N` the figure was 49.28%; with `CCOC(=O)/C(C#N)=C\c1ccc(Cl)cc1`, 19.96%.
As for `Clc1ccc(-c2cn3ccccc3n2)cc1`, the Inhibition came to 13.75%.
With `COc1ccc(C2c3c(ccc4ccccc34)OC(=NBr)C2(Br)C#N)cc1` (stereo not drawn) the figure was 37.33%; with `COC(=O)C(=Cc1ccc(OC)cc1)NC(=O)c1ccccc1`, 17.26%; with `Cc1ccc(/C=C(\C#N)C(=O)c2ccccc2)cc1`, 25.42%.
The value for `COC(=O)C(NC(=O)c1ccccc1)=C(C)c1ccccc1` was 11.03%; that for `Cl.ClCCCCCN1CCCCC1` was 7.58%; that for `C#CCNc1cccc(F)n1` was 34.2%.
With `N#Cc1cc(Br)cc(Br)c1N` the figure was 3.71%; with `Cn1c(C(=O)NCc2ccccc2)cc2cc(OCCCC3CCN(Cc4ccccc4)CC3)ccc21`, 21.45%.
Consider `CCCCCCC(C)NNC(=O)c1cc2ccccc2[nH]1` (stereo not drawn), for which the Inhibition is recorded as -0.84%.
The value for `CC(C)(C)OC(=O)Nc1ccccn1` was 38.41%.
The value for `COc1ccc(C2c3c(ccc4ccccc34)OC(=N)C2(Br)C#N)cc1OC` (stereo not drawn) was 9.13%.
The value for `Cn1c(CNNC(=O)c2ccco2)cc2ccccc21` was 1.86%.
In the case of `COc1ccc2cc(C=O)c(Cl)nc2c1`, the Inhibition was 17.7%.
The value for `CC1=NC(=Cc2ccc([N+](=O)[O-])cc2)C(=O)O1` was 3.5%; that for `Cc1nc2c3cnn(-c4ccccc4)c3nc(C)n2n1` was 14.43%.
The value for `COc1nc2ccccc2cc1C=O` was 17.37%.
